Inconclusive results are not listed. Calls of active or inactive are those of the source. Unless noted, calls follow the shape of the dose curve; as a rule, active = well fitted curve in the direction sought with a large enough effect; inconclusive = small, poorly fitted or top-dose-only effect, or another doubt; inactive = no such curve, though single readings can be large; an effect the other way counts as inactive or inconclusive.
Key:
[1] = biological target: Glucocorticoid receptor (Homo sapiens) (UniProt P04150); assay: GR-GFP Redistribution (AID 450;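 active = compounds whose dose series gives a full or clear partial fitted curve of increased nuclear translocation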; also: potency is read from the fitted curve at half-maximal effect); conditions: U2OS GR-GFP nuclear translocation, laser cytometry, 2 h
Chain of Glucocorticoid receptor (Homo sapiens) (P04150 whole entry, looked up, the tested form may be a part): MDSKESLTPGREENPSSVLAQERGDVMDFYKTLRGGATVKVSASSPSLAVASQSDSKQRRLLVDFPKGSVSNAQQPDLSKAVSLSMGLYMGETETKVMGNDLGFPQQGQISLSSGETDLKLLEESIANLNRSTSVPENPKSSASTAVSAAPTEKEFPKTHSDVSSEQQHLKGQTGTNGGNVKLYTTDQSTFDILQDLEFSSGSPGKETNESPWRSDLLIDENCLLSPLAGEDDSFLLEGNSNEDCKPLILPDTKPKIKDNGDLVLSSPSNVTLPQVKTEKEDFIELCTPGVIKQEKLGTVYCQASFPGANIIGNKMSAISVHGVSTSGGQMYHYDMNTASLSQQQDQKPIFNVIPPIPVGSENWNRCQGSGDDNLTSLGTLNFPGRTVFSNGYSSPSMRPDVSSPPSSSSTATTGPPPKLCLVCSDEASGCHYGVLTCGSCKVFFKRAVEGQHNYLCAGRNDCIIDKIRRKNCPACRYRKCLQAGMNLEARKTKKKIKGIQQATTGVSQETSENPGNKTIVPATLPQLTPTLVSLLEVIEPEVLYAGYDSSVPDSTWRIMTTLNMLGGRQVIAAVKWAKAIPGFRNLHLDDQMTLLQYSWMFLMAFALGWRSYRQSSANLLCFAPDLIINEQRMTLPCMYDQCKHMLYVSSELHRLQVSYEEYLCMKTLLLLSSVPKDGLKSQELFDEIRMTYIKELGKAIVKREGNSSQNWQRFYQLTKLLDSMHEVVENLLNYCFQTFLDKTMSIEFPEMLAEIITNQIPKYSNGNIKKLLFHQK

[2] = biological target: Glucocorticoid receptor (Homo sapiens) (UniProt P04150); assay: GR-EFC Redistribution (AID 451; calls by dose curve; also: potency is read from the fitted curve at half-maximal effect); conditions: CHO-K1 GR-EFC translocation, beta-gal luminescence, 2 h
Outline: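 Translocation of GR-ED fusion to nuclear EA restores b-gal, read by luminescence after 1 h room-temperature detection. Engineered CHO-K1 biosensor cells, 1,000/well, exposed 2 h at 37 C to titrations up to 46 uM final.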

[3] = biological target: Mitogen-activated protein kinase 10 (Mus musculus) (UniProt Q61831); assay: JNK3 AlphaScreen Assay (AID 530; active = well fitted curve in either direction with a large enough effect, not every such curve was filed as active;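 also: kinase came from lysate of stimulated human HepG2 cells; signal reports phosphorylation of biotinylated GST-cJun 1-79 at Ser73 with 10 µM ATP; % is scaled to controls: 0 for no effect and ±100 for the full control effect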)
Outline: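 Compound titrations were preincubated 15 minutes at room temperature with substrate, antibody and pre-activated JNK3-containing HepG2 lysate. Reactions were started with 10 uM ATP and stopped with EDTA-containing bead buffer for AlphaScreen detection.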

[4] = qHTS Assay for Lipid Storage Modulators (AID 1519; calls by dose curve; as to activity change, negative = inhibition: % is scaled to controls: 0 for no effect and ±100 for the full control effect); conditions: Drosophila S3 cells, BODIPY lipid droplet/cell ratio, laser cytometry, cells loaded with oleic acid; for activity change, negative = inhibition: at 57.5 µM (top of the series)
Outline: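 Cells seeded at 5,000 per well were treated with compounds over a concentration series and loaded with oleic acid (400 uM, as added). Lipid droplet fluorescence (488 nm excitation, 500-530 nm channel) was read by laser-scanning cytometry and normalized to 20 uM Triacsin C.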

[5] = biological target: Ubiquitin carboxyl-terminal hydrolase 1 (Homo sapiens) (UniProt O94782); assay: Inhibitors of USP1/UAF1: Pilot qHTS (AID 504865);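 also: rhodamine fluorescence freed from ubiquitin-rhodamine substrate followed over time; top concentration of the series differs between compounds; % is scaled to controls: 0 for no effect and ±100 for the full control effect; nearly all actives have a fitted effect of over 35% in size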
Chain of Ubiquitin carboxyl-terminal hydrolase 1 (Homo sapiens) (O94782 whole entry, looked up): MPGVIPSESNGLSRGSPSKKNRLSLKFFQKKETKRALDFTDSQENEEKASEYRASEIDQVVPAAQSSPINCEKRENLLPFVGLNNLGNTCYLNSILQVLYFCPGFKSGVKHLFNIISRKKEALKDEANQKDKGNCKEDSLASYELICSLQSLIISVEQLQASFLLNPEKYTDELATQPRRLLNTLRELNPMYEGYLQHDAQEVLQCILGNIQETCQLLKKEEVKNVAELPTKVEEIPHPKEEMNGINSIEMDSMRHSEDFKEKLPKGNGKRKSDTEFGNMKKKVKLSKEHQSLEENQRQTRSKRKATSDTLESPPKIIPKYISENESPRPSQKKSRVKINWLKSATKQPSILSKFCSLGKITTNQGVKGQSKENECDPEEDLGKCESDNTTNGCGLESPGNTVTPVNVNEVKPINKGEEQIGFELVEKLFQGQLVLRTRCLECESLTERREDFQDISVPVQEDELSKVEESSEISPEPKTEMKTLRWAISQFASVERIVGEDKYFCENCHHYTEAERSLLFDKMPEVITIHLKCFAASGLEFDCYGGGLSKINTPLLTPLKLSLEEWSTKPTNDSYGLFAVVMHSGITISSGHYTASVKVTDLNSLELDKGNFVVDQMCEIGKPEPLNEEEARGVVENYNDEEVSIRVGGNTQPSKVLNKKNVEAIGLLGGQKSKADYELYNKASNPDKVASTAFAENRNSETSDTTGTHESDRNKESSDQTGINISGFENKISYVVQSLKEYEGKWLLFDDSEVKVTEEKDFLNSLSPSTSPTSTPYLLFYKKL
Outline: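 Enzyme-free wells gave the negative control, while test wells held 1nM USP1/UAF1 preincubated with compound for 15 min at room temperature. Ub-Rho at 150nM final started the reaction, and fluorescence at 480/540 nm was recorded kinetically.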

[6] = biological target: DNA dC->dU-editing enzyme APOBEC-3G (Homo sapiens) (UniProt Q9HC16); assay: qHTS for inhibitors of Vif-A3G interactions: Validation (AID 588379); also: 0% is about no effect
Chain of DNA dC->dU-editing enzyme APOBEC-3G (Homo sapiens) (Q9HC16 whole entry, looked up): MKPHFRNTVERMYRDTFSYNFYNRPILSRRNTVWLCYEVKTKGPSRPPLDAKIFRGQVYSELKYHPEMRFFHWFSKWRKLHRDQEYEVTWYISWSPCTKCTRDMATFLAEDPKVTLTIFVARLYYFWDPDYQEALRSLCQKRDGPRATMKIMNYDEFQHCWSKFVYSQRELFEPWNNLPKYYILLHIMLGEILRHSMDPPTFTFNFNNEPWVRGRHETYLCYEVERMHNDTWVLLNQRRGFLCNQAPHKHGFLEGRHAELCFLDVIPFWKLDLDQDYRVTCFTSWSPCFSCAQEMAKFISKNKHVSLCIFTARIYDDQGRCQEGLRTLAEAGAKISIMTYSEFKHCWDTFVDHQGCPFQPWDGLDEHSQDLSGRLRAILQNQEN
Outline: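 HeLa cells stably expressing Vif and A3G-eYFP, 700 cells/well, incubated overnight at 37 deg C, then exposed to compound overnight at 37 deg C. Inhibition of Vif-mediated degradation read as increased yellow fluorescence (Ex 488/Em 500-530) by laser-scanning cytometry.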

[7] = Primary qHTS for small molecule stabilizers of the endoplasmic reticulum resident proteome: Secreted ER Calcium Modulated Protein (SERCaMP) assay (AID 1508630); also: % is scaled to controls: 0 for no effect and ±100 for the full control effect
Outline: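 GLuc-SERCaMP-expressing SH-SY5Y cells, pretreated 16 h with compound, are challenged with thapsigargin to empty ER calcium stores; after 4 h, coelenterazine is added directly to the medium and luminescence is imaged.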

[8] = biological target: Cytochrome P450 1A2 (Homo sapiens) (UniProt P05177); assay: p450-cyp1a2 (AID 410; calls by dose curve; also: potency is read from the fitted curve at half-maximal effect)
Chain of Cytochrome P450 1A2 (Homo sapiens) (P05177 whole entry, looked up): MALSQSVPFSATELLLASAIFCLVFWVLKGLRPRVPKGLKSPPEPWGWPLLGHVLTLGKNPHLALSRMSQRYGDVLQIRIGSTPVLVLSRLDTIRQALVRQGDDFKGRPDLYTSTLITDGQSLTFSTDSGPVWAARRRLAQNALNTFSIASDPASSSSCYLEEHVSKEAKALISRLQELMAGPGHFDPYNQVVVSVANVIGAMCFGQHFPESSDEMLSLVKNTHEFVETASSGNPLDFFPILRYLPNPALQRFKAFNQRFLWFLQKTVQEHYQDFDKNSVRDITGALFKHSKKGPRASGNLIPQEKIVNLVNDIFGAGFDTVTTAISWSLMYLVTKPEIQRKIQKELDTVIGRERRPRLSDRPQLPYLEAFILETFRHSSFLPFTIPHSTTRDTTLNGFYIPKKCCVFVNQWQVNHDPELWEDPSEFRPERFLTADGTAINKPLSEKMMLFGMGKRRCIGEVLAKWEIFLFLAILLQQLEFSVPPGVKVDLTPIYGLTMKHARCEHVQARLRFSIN
Outline: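 20nM CYP1A2 with 100uM Luciferin-ME (at Km) in 100mM KPO4; compound preincubated 10 min, NADPH regeneration added, 60 min at room temperature. Luciferin quantified by luminescence after detection reagent; normalized to 57 uM furafylline.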

[9] = biological target: 3',5'-cyclic-AMP phosphodiesterase 4B (Homo sapiens) (UniProt Q07343); assay: qHTS Assay for Inhibitors of PDE-IV (AID 607; active = well fitted activation curve with a large enough effect in the main read-out, with a control signal flat, not every such curve was filed as active; also: potency is read from the fitted curve at half-maximal effect)
Chain of 3',5'-cyclic-AMP phosphodiesterase 4B (Homo sapiens) (Q07343 whole entry, looked up): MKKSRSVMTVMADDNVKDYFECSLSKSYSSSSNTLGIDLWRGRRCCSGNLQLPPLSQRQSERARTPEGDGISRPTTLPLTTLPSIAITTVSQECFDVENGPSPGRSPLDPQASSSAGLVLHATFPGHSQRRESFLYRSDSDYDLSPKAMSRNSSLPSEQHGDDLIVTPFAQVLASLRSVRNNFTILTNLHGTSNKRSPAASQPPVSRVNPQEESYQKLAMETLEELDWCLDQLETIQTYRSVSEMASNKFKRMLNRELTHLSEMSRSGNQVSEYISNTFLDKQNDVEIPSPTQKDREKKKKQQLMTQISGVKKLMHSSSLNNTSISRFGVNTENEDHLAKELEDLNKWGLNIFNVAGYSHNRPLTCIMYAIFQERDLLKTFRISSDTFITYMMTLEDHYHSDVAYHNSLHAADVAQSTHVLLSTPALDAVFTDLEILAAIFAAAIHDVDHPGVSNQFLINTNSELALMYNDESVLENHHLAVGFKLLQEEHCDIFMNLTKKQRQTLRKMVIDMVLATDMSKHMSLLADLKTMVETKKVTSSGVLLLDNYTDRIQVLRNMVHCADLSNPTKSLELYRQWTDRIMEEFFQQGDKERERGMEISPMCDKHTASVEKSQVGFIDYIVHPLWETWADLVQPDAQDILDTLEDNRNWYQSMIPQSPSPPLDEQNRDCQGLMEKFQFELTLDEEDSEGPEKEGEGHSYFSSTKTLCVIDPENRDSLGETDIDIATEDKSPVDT
Outline: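 The readout is membrane depolarisation from a cAMP-sensing CNG channel, detected with a potential dye at ex 535/em 590. Cells were HEK293-derived (endogenous PDE-IV) at 1000 cells/well, titrated up to 22.9 uM final.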

[10] = biological target: Cytochrome P450 2D6 (Homo sapiens) (UniProt P10635); assay: qHTS Assay for Inhibitors and Substrates of Cytochrome P450 2D6 (AID 891); also: potency is read from the fitted curve at half-maximal effect; nearly all actives have a fitted effect of over 60% in size
Chain of Cytochrome P450 2D6 (Homo sapiens) (P10635 whole entry, looked up): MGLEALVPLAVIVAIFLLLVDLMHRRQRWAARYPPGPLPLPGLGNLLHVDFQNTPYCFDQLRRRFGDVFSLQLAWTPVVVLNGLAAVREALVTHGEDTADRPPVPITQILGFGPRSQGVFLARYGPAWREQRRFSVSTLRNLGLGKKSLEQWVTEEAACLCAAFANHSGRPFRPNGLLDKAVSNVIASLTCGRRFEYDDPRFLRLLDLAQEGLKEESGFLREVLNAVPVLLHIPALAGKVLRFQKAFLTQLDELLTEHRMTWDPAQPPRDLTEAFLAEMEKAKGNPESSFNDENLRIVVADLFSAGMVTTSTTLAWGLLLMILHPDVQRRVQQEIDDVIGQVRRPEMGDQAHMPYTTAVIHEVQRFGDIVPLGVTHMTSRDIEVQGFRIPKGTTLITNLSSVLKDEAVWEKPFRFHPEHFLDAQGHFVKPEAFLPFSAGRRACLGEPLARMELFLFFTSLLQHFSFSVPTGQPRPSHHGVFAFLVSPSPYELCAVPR
Outline: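 Human CYP2D6 (5 nM) with 30 uM Luciferin-ME EGE (at Km) in 100 mM KPO4, compound preincubated 10 min, then NADPH regeneration system for 60 min at room temperature. Luciferin read by luminescence; normalized to 1.43 uM quinidine.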

[11] = measured here: cell count channel max response
[12] = measured here: lipid channel max response

| SMILES | Potency [1] | Potency [2] | outcome [3] | activity change, negative = inhibition [4] | max response [4, 11] [%] | max response [4, 12] [%] | Potency [5] | Potency [6] | Potency [7] | Potency [8] | Potency [9] | Potency [10] |
| --- | --- | --- | --- | --- | --- | --- | --- | --- | --- | --- | --- | --- |
| C[C@](N)(CCP(=O)(O)O)C(=O)O | > 46 µM (inactive) | > 46 µM (inactive) | inactive | 6.09% (inactive) | -23.4 | -20.7 | inactive | inactive | inactive |  |  |  |
| CC1OC(=O)[C@@H](C(C)C)NC(=O)C(C(C)C)OC(=O)[C@H](C(C)C)NC(=O)C(C)OC(=O)[C@@H](C(C)C)NC(=O)C(C(C)C)OC(=O)[C@H](C(C)C)NC(=O)C(C)OC(=O)[C@@H](C(C)C)NC(=O)C(C(C)C)OC(=O)[C@H](C(C)C)NC1=O (some centres not stated) |  |  |  |  |  |  |  |  | inactive |  |  |  |
| c1ccc(C[C@@H](c2ccccc2)N2CCCCC2)cc1 | > 46 µM (inactive) | > 46 µM (inactive) | inactive | -5.07% (inactive) | -11.4 | -18.1 | inactive | inactive | inactive | 15.8 µM (active) | 4.77 µM (active) | 2 µM (active) |

From PubChem BioAssay (NCATS)
